# Data published in ChEMBL document CHEMBL3988442, “University of Dundee, Small-Polar-MMV Screening Library” (2021).
# Hit rate of the full screen: of about 48,000 compounds, about 13,000 (27%) showed an effect of 50% or more. The list shows a part of the results.
# Test system: Wolbachia pipientis
# Test: Anti-Wolbachia Cell-Based Screen
# Assay type: functional
# Set-up: scale not given: in the data most compounds retested in dose-response had high values
# Details: 5 µM
row,Compound,Percent Effect [%]
1,O=C(O)C(F)(F)F.O=C([C@H]1CCS(=O)(=O)[C@@H]2CN(CCc3ccccc3)C[C@H]12)N1CCCC1,-9.586
2,Cc1cc(NC(=O)NCc2cccnc2OC(C)C)n(C)n1,8.95
3,N#Cc1ccc(NCCCN2C(=O)COc3ccccc32)nc1,-5.647
4,CC(C)[C@H]1CN(Cc2ccncc2)C[C@@H]1NC(=O)C1(C#N)CCOCC1,101.3
5,CN(C)S(=O)(=O)Nc1ccc(-n2nncc2C(F)(F)F)cc1,-14.8
6,Cc1ccc(=O)n(CC2(O)CCN(Cc3ccsc3)CC2)n1,-12.71
7,CC(CN1CCCC1=O)NC(=O)c1cc(-c2cccc(Cl)c2)no1 (configuration not stated),-44.82
8,Cc1ncc(CN(C)C(=O)Nc2cccc(C(=O)N3CCOCC3)c2)s1,-6.788
9,Cc1ccc(C(=O)NCC(O)CN2CCCC2=O)cc1Cl (configuration not stated),2.235
10,Cc1nc(CNc2nc3c(s2)c(C)nn3C)cs1,-20.12
11,Cc1cnc(N2Cc3nccn3CC(Cn3ncccc3=O)C2)nc1.O=C(O)C(F)(F)F (configuration not stated),104.6
12,Cc1ccc(NC2CCN(C(=O)COCC3CC3)CC2)nn1,115.7
13,Cc1cc(=O)n2c(n1)SCC2CC(=O)NCc1cc(-c2ccco2)on1 (configuration not stated),1.39
14,CCc1noc(CS(=O)(=O)Cc2ccccc2C)n1,2.156
15,Cc1cc(C)cc(C(=O)Nc2ccc(CC3CC(=O)NC3=O)cc2)c1 (configuration not stated),-7.063
16,O=C(C1CCCC1)N1CCC(Nc2ccncn2)CC1,23.24
17,COc1ccc(CN2C[C@@H]3OCC(=O)N(CC(N)=O)[C@@H]3C2)cc1,-8.877
18,CSc1ccsc1C(=O)NS(=O)(=O)c1ccc(F)cc1,-34.42
19,CCN(C)c1ncnc2c1CCN(S(=O)(=O)c1ccccc1)CC2.O=C(O)C(F)(F)F,77.11

row,Compound,Percent Effect [%]
1,CCOc1cccc2c1OCC(C(=O)NS(=O)(=O)c1ccc(Br)s1)=C2,97
2,COCCN1CCCc2sc(C(=O)N3CCCN(C)CC3)nc21.O=C(O)C(F)(F)F,-1.049
3,Cc1cccc(-c2[nH]ncc2CNCC2CCN(CC(C)O)CC2)c1 (configuration not stated),-2.172
4,Cc1ccc(CN2CCc3c(CN(C)C)n[nH]c3C2)s1.O=C(O)C(F)(F)F.O=C(O)C(F)(F)F,-7.014
5,Cc1cnn(CC2CCCCN2Cc2nnc(C3CC3)n2C)c1 (configuration not stated),0.7799
6,COc1ccccc1-c1ccc(C2CCCN(C(C)=O)C2)nc1 (configuration not stated),120.7
7,Cc1ccc(NC2CCN(C(=O)c3cc(C(N)=O)cs3)CC2)nn1,7.568
8,CNS(=O)(=O)c1ccc(C(=O)N2CCCC2c2cnn(C)c2)o1 (configuration not stated),-2.298
9,C/C=C(\C)CN(CCN1CCOCC1)Cc1ccco1,118.7
10,CC(C)(C)CN1CCC(c2nnc(Cn3ccnc3)n2C2CC2)CC1,-15.12
11,COc1ccc(C(C(=O)O)N2CCC(O)(c3cccnc3)CC2)cc1F (configuration not stated),-17.65
12,COCc1nc2c(o1)CN(C(=O)NCc1ccccc1)C2,27.3
13,Cc1ccc(CN(C)C(=O)C(C)n2ccnc2C(C)C)o1 (configuration not stated),90.15
14,Cc1ccc2c(c1)OC1(NC2=O)C(=O)N(C)c2ccccc21 (configuration not stated),2.541
15,Cc1cncc(C2CCCN(C(=O)c3ccc(C)[nH]c3=O)C2)n1 (configuration not stated),1.082
16,CNC(=O)CNC1CC2(CCN(c3ncccn3)CC2)c2ccccc21.O=C(O)C(F)(F)F.O=C(O)C(F)(F)F (configuration not stated),-16.8
17,CC(C)c1nnc2n1CCN(C(=O)c1cnc(C3CC3)s1)C2,-14.42
18,O=C(O)C1(Oc2ccc3c(c2)OCO3)CCN(C2CCOCC2)CC1,140.6
19,Cc1cnn(CC2CCCN2Cc2ncc(-c3ccccc3)o2)c1 (configuration not stated),-2.575

row,Compound,Percent Effect [%]
1,CC(CCS(C)(=O)=O)NC(=O)NCc1ccc2ccccc2c1 (configuration not stated),-7.499
2,Cc1ccc(=O)n(CC2(O)CCN(Cc3ccoc3)CC2)n1,91.7
3,c1ccc(CCN2CCN(C3CCOC4(CCOCC4)C3)CC2)nc1 (configuration not stated),69.95
4,Cc1nnc2sc(-c3cc(C(C)C)n[nH]3)nn12,-19.82
5,COc1ccc(CN2C[C@@H](O)[C@](O)(CNC(=O)c3ccccn3)C2)cc1,112
6,CCSc1ccccc1C(=O)NCCn1nc(-n2cncn2)ccc1=O,112
7,CCc1noc(CN(C)Cc2cc(Br)ccc2OC)n1,4.438
8,Cc1c[nH]nc1C1CCCCN1C(=O)CCn1nccc1C (configuration not stated),91.05
9,COc1cc(C(C)=O)ccc1SCC(=O)Nc1ccc(C)cn1,-18.24
10,Cc1ccc(NS(=O)(=O)c2cccc(C#N)c2)c(CN(C)C)c1,5.777
11,Cc1nn(C)cc1CN1CCCn2nc(CNC(=O)C3CCC3)cc2C1,-11.1
12,CCCc1nn(C2CCCN(C(C)C)C2=O)c(=O)o1 (configuration not stated),-1.45
13,Cc1ccc(C(=O)N2CCC3(CCN(c4ccsc4)C3=O)C2)cn1.O=C(O)C(F)(F)F (configuration not stated),44.84
14,Cc1ccc(N2CCCC(N(C)Cc3ccccn3)C2)nn1 (configuration not stated),1.725
15,CC(C)CN1CCC(c2nc3c([nH]2)CC(C)(C)CNC3=O)C1 (configuration not stated),-15.84
16,c1ccc(-c2nc(CN3CCCC3Cn3cncn3)cs2)cc1 (configuration not stated),-3.695
17,COc1ccccc1-c1noc(CCC(=O)NC(C)Cn2cccn2)n1 (configuration not stated),-41.91
18,COCC(=O)N1CCC2(CC1)COc1ccccc1S(=O)(=O)N(C)C2,78.61
19,O=C(NCc1ccco1)c1cc(N2CC[C@@H](O)C2)ccn1,15.64
